Reference: publication PMC7862700, “An all-to-all approach to the identification of sequence-specific readers for epigenetic DNA modifications on cytosine”

Tests used:
Test in all cases: DAPPL (digital affinity profiling via proximity ligation, sequencing); 10 mM Tris-HCl pH 7.5, 50 mM NaCl, 1 mM DTT, 4% glycerol, room temperature, 30 min; GST-TFs on glutathione beads, 16-mer random dsDNA library, 0.1% formaldehyde crosslink after washing; high values mean tight binding
Conditions in all cases: protein: recombinant; tags: N-terminal GST; dsDNA, one strand shown
ERF = biological target: T1, ERF (Homo sapiens, UniProt P50548 1-548)
T1 sequence: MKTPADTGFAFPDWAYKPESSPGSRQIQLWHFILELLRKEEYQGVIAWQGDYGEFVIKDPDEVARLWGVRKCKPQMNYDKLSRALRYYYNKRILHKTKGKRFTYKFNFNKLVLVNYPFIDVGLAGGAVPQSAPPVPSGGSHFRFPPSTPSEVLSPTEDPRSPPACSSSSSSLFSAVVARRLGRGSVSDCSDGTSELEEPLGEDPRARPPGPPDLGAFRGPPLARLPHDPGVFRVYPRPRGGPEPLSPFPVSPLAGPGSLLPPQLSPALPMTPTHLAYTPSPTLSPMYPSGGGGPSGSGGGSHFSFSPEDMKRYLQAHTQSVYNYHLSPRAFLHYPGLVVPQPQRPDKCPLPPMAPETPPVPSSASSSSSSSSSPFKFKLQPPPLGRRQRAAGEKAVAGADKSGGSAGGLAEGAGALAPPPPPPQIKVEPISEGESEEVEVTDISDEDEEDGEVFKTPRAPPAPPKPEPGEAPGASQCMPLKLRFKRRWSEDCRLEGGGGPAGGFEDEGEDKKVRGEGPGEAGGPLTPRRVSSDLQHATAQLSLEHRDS
How it was run: (§1)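 Pools of DNA-barcoded human transcription factors, expressed in yeast as GST fusions on glutathione beads and combined with a tag-only sample, were incubated with 200 nmole of a 16-mer random double-stranded DNA library. Incubation took 30 min at room temperature in Tris/NaCl/DTT/glycerol buffer and was followed by washing, 0.1% formaldehyde crosslinking, proximity ligation (BsaI/T4 ligase, 1 h, 37 °C), PCR amplification and sequencing on an Illumina NextSeq500. Binding signal is the ratio of a hexamer's read frequency for a factor to its frequency for the tag-only sample.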

ETV3L = biological target: T2, ETV3L (Homo sapiens, UniProt Q6ZN32 1-361)
T2 sequence: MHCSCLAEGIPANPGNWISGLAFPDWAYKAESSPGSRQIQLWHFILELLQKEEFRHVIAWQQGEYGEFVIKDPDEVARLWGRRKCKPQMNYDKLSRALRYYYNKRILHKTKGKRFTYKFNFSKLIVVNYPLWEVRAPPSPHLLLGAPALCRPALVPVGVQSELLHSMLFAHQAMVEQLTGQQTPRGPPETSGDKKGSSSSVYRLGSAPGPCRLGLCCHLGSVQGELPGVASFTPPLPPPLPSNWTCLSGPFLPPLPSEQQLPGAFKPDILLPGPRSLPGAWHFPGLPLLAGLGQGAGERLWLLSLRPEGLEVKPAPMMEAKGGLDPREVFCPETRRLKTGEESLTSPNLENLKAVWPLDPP
How it was run: as §1

ETS2 = biological target: T3, ETS2 (Homo sapiens, UniProt P15036 1-469)
T3 sequence: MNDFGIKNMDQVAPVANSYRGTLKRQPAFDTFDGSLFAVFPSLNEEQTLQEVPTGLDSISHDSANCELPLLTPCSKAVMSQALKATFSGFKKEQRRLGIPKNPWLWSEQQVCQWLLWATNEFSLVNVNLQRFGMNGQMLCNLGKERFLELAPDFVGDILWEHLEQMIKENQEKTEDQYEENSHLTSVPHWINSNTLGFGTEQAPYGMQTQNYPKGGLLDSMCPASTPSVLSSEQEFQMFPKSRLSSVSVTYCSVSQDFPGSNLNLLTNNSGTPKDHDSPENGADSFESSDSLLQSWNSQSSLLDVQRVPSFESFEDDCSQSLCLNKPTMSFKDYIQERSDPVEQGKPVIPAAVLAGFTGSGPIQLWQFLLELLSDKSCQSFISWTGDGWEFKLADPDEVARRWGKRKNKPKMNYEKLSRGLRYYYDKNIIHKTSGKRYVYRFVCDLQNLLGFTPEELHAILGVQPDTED
How it was run: as §1

SPDEF = biological target: T4, SPDEF (Homo sapiens, UniProt O95238 1-335)
T4 sequence: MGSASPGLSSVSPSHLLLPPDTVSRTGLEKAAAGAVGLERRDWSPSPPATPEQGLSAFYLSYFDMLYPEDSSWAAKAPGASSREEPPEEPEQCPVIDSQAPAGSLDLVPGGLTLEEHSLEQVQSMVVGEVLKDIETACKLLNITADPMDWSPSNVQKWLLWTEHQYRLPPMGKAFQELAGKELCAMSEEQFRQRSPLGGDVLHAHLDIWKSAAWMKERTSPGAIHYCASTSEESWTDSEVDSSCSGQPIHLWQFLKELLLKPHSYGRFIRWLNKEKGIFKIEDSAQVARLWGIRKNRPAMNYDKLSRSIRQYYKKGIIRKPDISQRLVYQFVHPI
How it was run: as §1

ETV7 = biological target: T5, ETV7 (Homo sapiens, UniProt Q9Y603 1-341)
T5 sequence: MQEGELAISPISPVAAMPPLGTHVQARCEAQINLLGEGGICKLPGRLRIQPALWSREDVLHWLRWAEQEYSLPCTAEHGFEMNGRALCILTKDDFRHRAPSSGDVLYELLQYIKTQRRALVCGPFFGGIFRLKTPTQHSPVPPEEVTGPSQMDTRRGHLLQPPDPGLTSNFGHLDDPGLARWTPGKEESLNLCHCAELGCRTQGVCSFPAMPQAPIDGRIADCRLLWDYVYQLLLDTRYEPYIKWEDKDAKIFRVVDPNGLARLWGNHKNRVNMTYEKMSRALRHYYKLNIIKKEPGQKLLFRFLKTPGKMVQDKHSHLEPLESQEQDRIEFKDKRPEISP
How it was run: as §1

ELF5 = biological target: T6, ELF5 (Homo sapiens, UniProt Q9UKW6-2 1-255)
T6 sequence: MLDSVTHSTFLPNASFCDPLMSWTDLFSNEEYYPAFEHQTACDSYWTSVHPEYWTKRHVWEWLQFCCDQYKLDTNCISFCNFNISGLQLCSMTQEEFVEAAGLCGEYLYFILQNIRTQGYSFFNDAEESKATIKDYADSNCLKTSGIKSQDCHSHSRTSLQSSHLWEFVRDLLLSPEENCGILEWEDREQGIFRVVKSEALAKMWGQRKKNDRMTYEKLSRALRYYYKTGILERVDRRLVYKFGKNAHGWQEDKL
How it was run: as §1

ETV3 = biological target: T7, ETV3 (Homo sapiens, UniProt P41162-2 1-143)
T7 sequence: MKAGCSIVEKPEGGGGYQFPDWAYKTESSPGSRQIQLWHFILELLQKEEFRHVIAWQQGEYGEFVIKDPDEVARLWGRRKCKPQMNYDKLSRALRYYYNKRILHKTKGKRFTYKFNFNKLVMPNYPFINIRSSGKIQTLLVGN
How it was run: as §1

ETV6 = ETV6 (Homo sapiens, UniProt P41212 1-452)
Chain of ETV6 (P41212 whole entry): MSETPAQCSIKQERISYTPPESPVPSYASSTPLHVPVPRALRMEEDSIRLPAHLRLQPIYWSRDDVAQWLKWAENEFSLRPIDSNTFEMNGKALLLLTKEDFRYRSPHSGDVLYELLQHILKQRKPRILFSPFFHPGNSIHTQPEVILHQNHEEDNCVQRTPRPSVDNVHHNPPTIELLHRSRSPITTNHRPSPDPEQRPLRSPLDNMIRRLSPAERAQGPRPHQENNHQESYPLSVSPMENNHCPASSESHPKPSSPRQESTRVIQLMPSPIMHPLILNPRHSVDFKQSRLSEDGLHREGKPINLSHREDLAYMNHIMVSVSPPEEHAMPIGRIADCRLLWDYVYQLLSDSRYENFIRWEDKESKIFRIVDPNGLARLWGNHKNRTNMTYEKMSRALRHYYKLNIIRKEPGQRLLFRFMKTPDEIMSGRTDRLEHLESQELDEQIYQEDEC
How it was run: as §1

Row | Sequence | binding signal (ERF) | binding signal (ETV3L) | binding signal (ETS2) | binding signal (SPDEF) | binding signal (ETV7) | binding signal (ELF5) | binding signal (ETV3) | binding signal (ETV6)
1 | TCGACT | 1.34 fold enrichment (6-mer frequency, TF over GST control) | 1.27 fold enrichment (6-mer frequency, TF over GST control) | 1.37 fold enrichment (6-mer frequency, TF over GST control) | 1.29 fold enrichment (6-mer frequency, TF over GST control) | 1.32 fold enrichment (6-mer frequency, TF over GST control) | 1.28 fold enrichment (6-mer frequency, TF over GST control) | 1.4 fold enrichment (6-mer frequency, TF over GST control) | 1.35 fold enrichment (6-mer frequency, TF over GST control)
2 | GTTTCG | 1.38 fold enrichment (6-mer frequency, TF over GST control) | 1.33 fold enrichment (6-mer frequency, TF over GST control) | 1.15 fold enrichment (6-mer frequency, TF over GST control) | 1.27 fold enrichment (6-mer frequency, TF over GST control) | 1.27 fold enrichment (6-mer frequency, TF over GST control) | 1.12 fold enrichment (6-mer frequency, TF over GST control) | 1.32 fold enrichment (6-mer frequency, TF over GST control) | 1.23 fold enrichment (6-mer frequency, TF over GST control)
3 | ACGTCT | 1.12 fold enrichment (6-mer frequency, TF over GST control) | 1.29 fold enrichment (6-mer frequency, TF over GST control) | 1.26 fold enrichment (6-mer frequency, TF over GST control) | 1.12 fold enrichment (6-mer frequency, TF over GST control) | 1.29 fold enrichment (6-mer frequency, TF over GST control) | 1.09 fold enrichment (6-mer frequency, TF over GST control) | 1.17 fold enrichment (6-mer frequency, TF over GST control) | 1.19 fold enrichment (6-mer frequency, TF over GST control)
4 | TAATTT | 1.43 fold enrichment (6-mer frequency, TF over GST control) | 1.48 fold enrichment (6-mer frequency, TF over GST control) | 1.41 fold enrichment (6-mer frequency, TF over GST control) | 1.32 fold enrichment (6-mer frequency, TF over GST control) | 1.37 fold enrichment (6-mer frequency, TF over GST control) | 1.46 fold enrichment (6-mer frequency, TF over GST control) | 1.24 fold enrichment (6-mer frequency, TF over GST control) | 1.39 fold enrichment (6-mer frequency, TF over GST control)
5 | ATTTCG | 1.2 fold enrichment (6-mer frequency, TF over GST control) | 1.31 fold enrichment (6-mer frequency, TF over GST control) | 1.3 fold enrichment (6-mer frequency, TF over GST control) | 1.27 fold enrichment (6-mer frequency, TF over GST control) | 1.26 fold enrichment (6-mer frequency, TF over GST control) | 1.27 fold enrichment (6-mer frequency, TF over GST control) | 1.27 fold enrichment (6-mer frequency, TF over GST control) | 1.35 fold enrichment (6-mer frequency, TF over GST control)
6 | GCCCTA | 1.21 fold enrichment (6-mer frequency, TF over GST control) | 1.17 fold enrichment (6-mer frequency, TF over GST control) | 1.22 fold enrichment (6-mer frequency, TF over GST control) | 1.21 fold enrichment (6-mer frequency, TF over GST control) | 1.12 fold enrichment (6-mer frequency, TF over GST control) | 1.11 fold enrichment (6-mer frequency, TF over GST control) | 1.18 fold enrichment (6-mer frequency, TF over GST control) | 1.17 fold enrichment (6-mer frequency, TF over GST control)
